CCHFV vOTU inh: CCHFV vOTU protease inhibitors, primary screen, biochemical, Pep-AMC substrate, fluorescence. inhibition, % at 11.5 µM. 370,000 compounds, 0.55% hits. Crimean-Congo hemorrhagic fever virus L polyprotein viral ovarian tumor (vOTU) protease …; in the data active = inhibition above about 30%; also: 0% = vehicle wells with enzyme and 100% = no enzyme wells
RecA splice inh: Mtb RecA intein splicing inhibitors, primary screen, biochemical, fluorescence, HTS; AID 2221, 2009; inhibition, % (concentration not given with the values); 290,000 compounds, 0.75% hits; Protein RecA (Mycobacterium tuberculosis (strain ATCC 25618 / H37Rv)), P9WHJ3; cell-free RecA intein splicing; in the data active = inhibition above about 30%;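 also: 0% = vehicle wells and 100% = reference inhibitor control wells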
DUSP3 inh: VHR1 phosphatase inhibitors, primary screen, biochemical, absorbance, uHTS. recombinant VHR phosphatase, pNPP absorbance. inhibition, % at 13.3 µM. 290,000 compounds, 0.52% hits; in the data active = inhibition above about 50%
Target sequence (P51452 whole entry, looked up): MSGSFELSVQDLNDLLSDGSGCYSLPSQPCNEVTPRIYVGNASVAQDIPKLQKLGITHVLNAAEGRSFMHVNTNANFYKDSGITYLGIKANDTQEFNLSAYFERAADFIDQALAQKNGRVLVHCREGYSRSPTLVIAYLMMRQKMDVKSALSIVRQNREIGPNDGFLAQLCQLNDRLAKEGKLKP
3CLpro inhibitor: SARS-CoV 3CLpro protease inhibitors, primary screen, biochemical, quenched FRET | Replicase polyprotein 1ab (Severe acute respiratory syndrome coronavirus), P0C6X7 | recombinant SARS-CoV 3CLpro, quenched FRET peptide cleavage | inhibition, % at 6 µM | 290,000 compounds, 0.14% hits | AID 1706, 2009; in the data active = inhibition above about 12%
* marks the source's active call; other numbers are inactive results; / = no result given. Compounds with a hit are over-represented: about 1.5% of the library has one in this group of screens.

SMILES | CCHFV vOTU inh | RecA splice inh | DUSP3 inh | 3CLpro inhibitor
O=C(COc1ccc(S(=O)(=O)NC2CCCCC2)cc1)NC1CCCCC1 | 7.1 | -0.6 | -4.6 | 3.9
COc1cccc(CNCCc2c[nH]c3ccccc23)c1OCc1ccccc1 | -0.1 | 5.6 | 59.9* | 1.2
CC(C)CCN1CCN(Cc2ccc(C#CCCO)cc2)CC1CCO (stereo not given) | -4.6 | 0.9 | 3.9 | 0.2
CC(C)(C)NC(=O)CSCc1ccc(Br)cc1 | -3.0 | 0.8 | 52.9* | -1.8
C/C(=N/NC(=O)Cc1cccs1)c1cccc([N+](=O)[O-])c1 | 2.4 | / | / | /
Cc1cccc(/C=C/c2nc3ccccc3c(=O)n2Cc2ccccc2)c1 | 16.5 | 3.4 | -16.8 | 3.2
COc1ccc(CC(=O)O/N=C(\N)Cc2cccc3ccccc23)cc1OC | -9.9 | 31.6* | -1.6 | 2.4
COc1cc2c(cc1NCc1ccc3c(c1)OCO3)oc1ccccc12 | -0.2 | 1.3 | -4.4 | 1.6
c1coc(-c2nc3ccccc3nc2-c2ccco2)c1 | 51.5* | -14.3 | 1.9 | 1.2
O=C(/C=C/c1ccco1)NC(=S)Nc1ccccc1N1CCCC1 | 21.6 | -5.9 | 56.3* | 1.2
O=C(CCN1C(=O)/C(=C/c2ccco2)SC1=S)Nc1ccc(O)cc1C(=O)O | 27.6 | -3.1 | -23.8 | -0.7
Cc1ccc(Cn2nnc3c(=O)[nH]c(C4CCCN(S(=O)(=O)c5ccccc5)C4)nc32)cc1 (stereo not given) | -7.2 | / | 50.9* | -0.1
CC(C)C[C@H]1CN(CCCC[C@H]2CNC(=O)C(=O)N2Cc2ccccc2)C(=O)C(=O)N1CCC1CCCCC1 | 22.0 | / | / | /
O=C(Oc1ccc2ccccc2c1)C1CCC1 | -7.5 | -2.6 | 51.0* | 0.7
COc1ccc(CCNC(=O)COc2ccc3c(C)cc(=O)oc3c2)cc1 | -1.7 | / | / | /
COc1ccc(NC(=O)CN(C)C(=O)c2ccccc2OC)cc1 | -9.3 | -0.8 | 51.3* | -0.7
OCC[n+]1c2ccccc2nc2ccc(N3CCOCC3)cc21 | 11.4 | 31.0* | 17.6 | 3.9
O=C1O[C@@H](c2ccccc2)C[C@@H](O)C(=O)CCCc2ccccc21 | 3.6 | / | / | /
C[C@H]1[C@H](c2ccccc2)Oc2cccc(NCCc3ccccc3)c2S(=O)(=O)N1Cc1ccc(F)cc1 | -5.2 | / | / | /
CC1CCCN(c2ccc(C(=O)Nc3cccnc3)cc2[N+](=O)[O-])C1 (stereo not given) | -7.0 | 4.7 | 52.5* | 5.0
Nc1nc2c(s1)CCc1c-2cnn1-c1ccccc1 | / | 97.6* | 16.6 | 0.3
O=C(O)c1ccc(S(=O)(=O)N(Cc2ccccc2)Cc2ccccc2)cc1 | -6.4 | -1.4 | -15.2 | 6.2
COc1ccccc1NC(=O)c1ccc(C)c(S(=O)(=O)N2CCCCC2)c1 | 8.4 | 2.4 | 52.9* | -4.4
Cc1nc(C)c(C(=O)N(c2ccccc2F)C(C(=O)NCC2CCCO2)c2ccccc2)s1 (stereo not given) | -2.3 | 2.6 | 54.4* | -6.5
COc1cccc(NC(=S)N(Cc2ccco2)C(C)c2ccco2)c1 (stereo not given) | -1.8 | 1.2 | 16.9 | 5.6
SMILES | CCHFV vOTU inh | RecA splice inh | DUSP3 inh | 3CLpro inhibitor
Cc1cc(C)c(C#N)c(SCc2[nH]nc3c2C(c2ccc(F)cc2)C(C#N)=C(N)O3)n1 (stereo not given) | 4.7 | 31.8* | 20.4 | -4.2
O=[N+]([O-])c1ccccc1/C=N/N1CCN(Cc2ccccc2)CC1 | -2.2 | 1.2 | 58.3* | -0.6
CC[n+]1c(C)sc2c3ccsc3ccc21 | -2.6 | 0.5 | 51.3* | 4.5
CN(C)[C@@H]1CCN(c2cccc3c2S(=O)(=O)N2CC[C@@H](C2)O3)C1 | -3.2 | / | / | /
C=CCC[C@H](Cc1ccc(F)cc1)C(=O)OC[C@@H](C)NC(=O)[C@H](CC=C)CC(=O)N(CCO)Cc1ccccc1 | 19.6 | / | / | /
CCCc1[nH]nc2c1C(c1ccncc1)C(C#N)=C(N)O2 (stereo not given) | 8.3 | 32.0* | 3.3 | 0.7
COc1ccccc1OCCCCN1CCCCC1 | -8.7 | 1.5 | 51.3* | -8.0
CC1CCCCC1NC1=NCCCS1 (stereo not given) | / | -2.1 | 53.6* | -2.6
CC(=O)c1ccc(NC(=S)N2CCN(CCN3C(=O)c4cccc5cccc(c45)C3=O)CC2)cc1 | -7.4 | 1.1 | 55.4* | -0.6
O=Cc1cn(-c2ccccc2)nc1-c1ccc(F)cc1 | 1.3 | 3.4 | -6.1 | -1.6
CCN1CCN(CCC(=O)Nc2cc(OC)cc(OC)c2)CC1 | 15.4 | 4.1 | 51.3* | -4.2
O=C(NCc1ccc(F)cc1)C1CCCN1C(=O)Nc1ccc(F)cc1 (stereo not given) | -7.4 | -1.3 | 4.1 | -0.7
Cn1nc(CSc2ccccc2)c(C=O)c1Cl | -9.6 | 0.8 | 10.6 | 1.8
COc1cc(N)c(Cc2nccc3cc(OC)c(OC)cc23)cc1OC | 2.9 | 45.7* | 16.6 | 0.3
CCCCCNC(=O)CCCCn1c(=O)[nH]c2cc(OCC)c(OCC)cc2c1=O | -11.9 | 0.1 | 51.2* | -5.9
CCCc1[nH]nc2c1C(c1ccc(OC)c(Cn3nnc4ccccc43)c1)C(C#N)=C(N)O2 (stereo not given) | / | 69.8* | -3.4 | -6.1
Cc1ccc(CN(C(=O)N2CCN(C)CC2)S(=O)(=O)c2ccc(C)cc2)cc1 | -0.9 | -1.5 | / | /
O=C(NC1CCCCC1)c1ccc(S(=O)(=O)c2ccccc2Cl)c([N+](=O)[O-])c1 | / | -1.5 | 1.2 | 5.3
COc1ccc(S(=O)(=O)Cc2ccc(C(=O)N3CCc4ccccc4C3)o2)cc1 | -2.2 | 2.2 | 16.6 | 3.6
COc1cccc(NC(=O)c2cccc(S(=O)(=O)N3CCN(Cc4ccccc4)CC3)c2)c1 | -6.4 | 4.3 | / | /
C[C@H]1CN([C@@H](C)CO)C(=O)CCCn2nncc2CO[C@H]1CN(C)C(=O)NC1CCCCC1 | -6.5 | / | / | /
CCOC(=O)c1c(S(=O)(=O)N(C)Cc2ccccc2)c(C)n(C)c1C | -3.3 | 5.2 | 57.7* | -6.4
CCOC(=O)c1ccc(-c2csc(NC(=O)CN3CCC(C)CC3)n2)cc1 | 20.4 | 1.3 | -6.8 | -7.9
O=C(CCl)NCc1c(Cl)cccc1-n1cccc1 | 10.4 | 46.1* | 23.5 | 2.5
Cc1ccc(C)c2c1cc(C)c1nnc(SCC(=O)N3CCCc4ccccc43)n12 | -3.3 | 5.5 | 59.9* | 2.0
SMILES | CCHFV vOTU inh | RecA splice inh | DUSP3 inh | 3CLpro inhibitor
O=C(NC(Cc1ccccc1)c1ccc2c(c1)OCCCO2)c1ccccc1F (stereo not given) | -4.8 | -1.6 | 51.6* | 4.7
O=C(O)/C=C/C(=O)Nc1ccc(Oc2ccc(NC(=O)/C=C/C(=O)O)cc2)cc1 | / | 8.0 | -2.2 | 1.6
CCC(C(=O)NC1CCCC1)N(C(=O)Cn1nnc(-c2ccc(C)o2)n1)c1ccc(F)cc1 (stereo not given) | -3.1 | -0.1 | 52.9* | -2.9
Cc1cc(=O)oc2cc(OC(C)C(=O)NCCCn3ccnc3)ccc12 (stereo not given) | -15.1 | -0.8 | 17.8 | -2.4
O=C(CN1CCN(Cc2ccccc2)C1=O)NCCCN1CCOCC1 | -6.4 | -5.9 | 50.3* | 3.4
Cn1c(Cc2cccs2)nnc1SCc1nc2ccccc2[nH]1 | -5.3 | -1.0 | 53.4* | -1.7
Cc1ccc([C@@H]2CC=C(C(=O)O)[C@H](c3ccc(F)cc3)N2S(=O)(=O)c2ccc(C)cc2)cc1 | 17.3 | / | / | /
CC(=O)N1CCC(N(CCCOC(C)C)S(=O)(=O)c2ccc([N+](=O)[O-])cc2)CC1 | 4.2 | -2.0 | 52.6* | -8.0

Bioassay records (PubChem BioAssay)
